# Assay results as given in PubChem BioAssay (EPA / NIEHS).
# Results filed as inconclusive are left out. Calls of active or inactive are those of the source. How the source made its calls, unless noted: active means hit-call score of the fitted dose curve at least 0.9, where 1 is the maximum; inconclusive means response in the unintended direction; inactive means score below 0.9.
# Columns and labels:
# [1] = biological target: Nucleoli Translocation, AR (gene 367) (UniProt P10275); assay: UPITT_HCI_U2OS_AR_TIF2_Nucleoli_Antagonist: University of Pittsburgh U2OS Androgen Receptor-Transcriptional Intermediary Factor 2 (AR-TIF2) Antagonism High Content Imaging Assay for Nucleoli Translocation (AID 2283997)
# Nucleoli Translocation, AR (gene 367), sequence (P10275 whole entry, looked up): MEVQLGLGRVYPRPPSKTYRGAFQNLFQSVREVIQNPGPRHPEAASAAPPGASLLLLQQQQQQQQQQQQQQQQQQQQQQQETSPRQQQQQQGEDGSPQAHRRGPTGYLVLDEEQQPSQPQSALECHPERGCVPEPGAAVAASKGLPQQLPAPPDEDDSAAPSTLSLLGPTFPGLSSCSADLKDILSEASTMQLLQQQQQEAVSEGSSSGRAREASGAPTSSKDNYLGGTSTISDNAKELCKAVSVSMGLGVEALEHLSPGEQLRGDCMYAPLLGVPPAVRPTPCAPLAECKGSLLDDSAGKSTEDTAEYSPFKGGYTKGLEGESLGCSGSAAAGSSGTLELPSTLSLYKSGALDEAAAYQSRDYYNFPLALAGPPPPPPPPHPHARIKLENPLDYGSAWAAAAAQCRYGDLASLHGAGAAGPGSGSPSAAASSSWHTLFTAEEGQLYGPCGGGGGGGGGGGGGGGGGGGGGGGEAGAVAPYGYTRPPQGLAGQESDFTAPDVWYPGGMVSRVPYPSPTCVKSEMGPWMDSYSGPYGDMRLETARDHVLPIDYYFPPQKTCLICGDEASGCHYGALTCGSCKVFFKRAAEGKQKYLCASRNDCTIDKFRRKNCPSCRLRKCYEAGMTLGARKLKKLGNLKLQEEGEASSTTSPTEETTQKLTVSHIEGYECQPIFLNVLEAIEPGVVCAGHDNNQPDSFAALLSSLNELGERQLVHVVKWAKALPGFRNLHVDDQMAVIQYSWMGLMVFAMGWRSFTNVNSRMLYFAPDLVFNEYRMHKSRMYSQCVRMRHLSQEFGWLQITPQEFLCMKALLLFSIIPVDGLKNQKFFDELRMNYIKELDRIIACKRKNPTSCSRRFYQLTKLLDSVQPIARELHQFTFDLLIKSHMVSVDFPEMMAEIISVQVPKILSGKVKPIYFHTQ
# Summary of the method: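 Antagonism is read as loss of nucleolar AR-RFP signal relative to DHT, imaged in U2OS cells also carrying GFP-TIF2. Compounds screened at 20 uM final, 0.2% DMSO; primary actives retested in triplicate.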
# [2] = biological target: Nucleoli Translocation, AR (gene 367) (UniProt P10275); assay: UPITT_HCI_U2OS_AR_TIF2_Nucleoli_Agonist: University of Pittsburgh U2OS Androgen Receptor-Transcriptional Intermediary Factor 2 (AR-TIF2) Agonism High Content Imaging Assay for Nucleoli Translocation (AID 2283998)
# Summary of the method: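 Nucleolar translocation of AR-RFP, with TIF2-GFP coexpressed in human osteosarcoma U2OS, imaged by high-content fluorescence. Compounds tested singly at 20 uM final, confirmed in triplicate, then titrated 0.195–50 uM final; gain-of-signal relative to DMSO.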
# [3] = biological target: Ratio of Nucleoli Translocation and Cytoplasm, AR (gene 367) (UniProt P10275); assay: UPITT_HCI_U2OS_AR_TIF2_Nucleoli_Cytoplasm_Ratio_Antagonist: University of Pittsburgh U2OS Androgen Receptor-Transcriptional Intermediary Factor 2 (AR-TIF2) Antagonism High Content Imaging Assay for Ratio of Nucleoli Translocation and Cytoplasm (AID 2283999);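 further: antagonists lower the DHT-driven ratio of nucleolar to cytoplasmic red signal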
# Ratio of Nucleoli Translocation and Cytoplasm, AR (gene 367), sequence (P10275 whole entry, looked up): as above
# Summary of the method: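 High-content imaging of red fluorescence ratio, nucleoli versus cytoplasm, in U2OS expressing AR-RFP and TIF2-GFP, fitted relative to DHT. Compounds tested once at 20 uM final, then 0.195 to 50 uM final in serial dilution.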
# [4] = biological target: Ratio of Nucleoli Translocation and Cytoplasm, AR (gene 367) (UniProt P10275); assay: UPITT_HCI_U2OS_AR_TIF2_Nucleoli_Cytoplasm_Ratio_Agonist: University of Pittsburgh U2OS Androgen Receptor-Transcriptional Intermediary Factor 2 (AR-TIF2) Agonism High Content Imaging Assay for Ratio of Nucleoli Translocation and Cytoplasm (AID 2284000);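 further: hits raise the red nucleolar to cytoplasm ratio above vehicle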
# Summary of the method: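 Compounds tested at 20 uM final in primary screen (0.2% DMSO) and 0.195-50 uM final in dose-response (0.5% DMSO). Imaging of human U2OS cells bearing RFP-AR and GFP-TIF2; endpoint is nucleoli/cytoplasm red signal ratio, positive direction relative to DMSO.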
# [5] = CCTE_Harrill_HTTr_Apoptosis_MCF7: CCTE's 6-hour Apoptosis Assessment for the High-Throughput Transcriptomics (HTTr) Platform, in MCF-7 cells cultured in DMEM + 10% fetal bovine serum, Harrill Lab (AID 2284011; active means hit-call score of the fitted dose curve at least 0.9, where 1 is the maximum; inactive means score below 0.9)
# Summary of the method: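 High-content imaging of CellEvent Caspase 3/7 Green signal follows a six-hour exposure, with eight concentrations per chemical. MCF-7 cells grown in DMEM plus 10% fetal bovine serum; activity fitted in both directions against DMSO.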
# DIO1 (gene 1733) = assay: CCTE_GLTED_hDIO1: CCTE's human Deiodinase 1 (DIO1) Inhibition Assay, Great Lakes Toxicology and Ecology Division (GLTED) Lab (AID 2283987);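 further: isolated human DIO1 enzyme in a cell-free setup rather than cells; enzyme activity read as free iodide liberated from substrate via Sandell-Kolthoff colorimetry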
# Summary of the method: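 Inhibition read as reduced iodide release: after 3 h of human DIO1 with chemical, free iodide is quantified colorimetrically (Sandell-Kolthoff cerium/arsenic reaction). Triplicate plates, DMSO baseline.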
# [6] = CCTE_Simmons_MITO_basal_resp_rate: CCTE's HepG2 Seahorse XF Respirometric Screening Assay at Basal Respiratory State, Simmons Lab (AID 2284001; active means hit-call score of the fitted dose curve at least 0.9, where 1 is the maximum; inactive means score below 0.9); settings: actives raise or lower the signal
# Summary of the method: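 Basal-phase OCR in HepG2 cells, read at 6-min intervals across a 72-min run, with test compound injected at 125 nM–100 uM final (7 points). Fitted both directions against DMSO; three biological replicates per concentration.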
# [7] = CCTE_Simmons_MITO_max_resp_rate: CCTE's HepG2 Seahorse XF Respirometric Screening Assay at Maximal Respiratory State [uncoupled], Simmons Lab (AID 2284002; active means hit-call score of the fitted dose curve at least 0.9, where 1 is the maximum; inactive means score below 0.9); settings: actives raise or lower the signal
# Summary of the method: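 Maximal (FCCP-uncoupled) respiration rate in HepG2, from Seahorse kinetic OCR over 72 min at 6 min cycles. Compounds at 125 nM–100 uM final, 7 points, three biological replicates; both directions fit relative to DMSO.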
# [8] = CCTE_Simmons_MITO_inhib_resp_rate: CCTE's HepG2 Seahorse XF Respirometric Screening Assay at Inhibited Respiratory State [full ETC block], Simmons Lab (AID 2284006; active means hit-call score of the fitted dose curve at least 0.9, where 1 is the maximum; inactive means score below 0.9); settings: actives raise or lower the signal
# Summary of the method: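 This endpoint is the respiration rate remaining after rotenone/antimycin A block, in HepG2 cells on a Seahorse XF96. Chemicals spanned 125 nM–100 uM final, in three biological replicates. OCR was read every 6 minutes for 72 minutes and compared with DMSO vehicle.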
# [9] = CCTE_Shafer_MEA_acute_spike_number: CCTE's Neural Acute Assay for Total Number of Spikes, Shafer Lab (AID 2284008; active means hit-call score of the fitted dose curve at least 0.9, where 1 is the maximum; inactive means score below 0.9;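 on AC50: curve fitted for decrease in spike count so AC50 reflects inhibitors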)
# Summary of the method: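 Total spike count from 40 min recordings before and during compound exposure (0.03-40 uM), given as per-well percent change. Cortical cultures from rat, DIV 13 or 15, 37 C; adaptive detection threshold 8x rms noise.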
# [10] = CCTE_Shafer_MEA_acute_firing_rate_mean: CCTE's Neural Acute Assay for Mean Firing Rate, Shafer Lab (AID 2284009; active means hit-call score of the fitted dose curve at least 0.9, where 1 is the maximum; inactive means score below 0.9;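 further: analyzed for loss of signal so actives lower firing rate relative to DMSO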)
# Summary of the method: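 Primary rat cortical neurons on 16-electrode MEA wells were exposed on DIV 13 or 15 to compound (0.03-40 uM). Spike counts per recording time, averaged over electrodes, were compared between 40-min baseline and 40-min post-exposure recordings as percent change.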
# [11] = CCTE_Harrill_HTTr_Viability_MCF7: CCTE's 6-hour Cell Viability Assessment for the High-Throughput Transcriptomics (HTTr) Platform, in MCF-7 cells cultured in DMEM + 10% fetal bovine serum, Harrill Lab (AID 2284010; active means hit-call score of the fitted dose curve at least 0.9, where 1 is the maximum; inactive means score below 0.9)
# Summary of the method: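 Propidium iodide exclusion, imaged by high-content analysis, gauged viability after a six-hour exposure across eight concentrations. Cells were MCF-7 grown in DMEM with 10% fetal bovine serum; fits run in both directions against DMSO.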
# [12] = TOX21_TRB_BLA_Antagonist_Followup_viability: Viability Assessment in the Tox21 Thyroid Hormone Receptor beta Antagonism Beta-lactamase (BLA) Follow-Up Assay (AID 2283961)
# Summary of the method: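 ATP-based CellTiter-Glo luminescence (30 min, room temperature) run in the same wells as the TRβ-bla readout. Cells: GeneBLAzer HEK293T expressing GAL4-TRβ LBD, exposed 18 h at 37C to compounds at 11 concentrations in triplicate, stripped-serum medium.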
# THRB (gene 7068) [13] = biological target: THRB (gene 7068) (UniProt P10828); assay: TOX21_TRB_COA_Antagonist_Followup_ratio: Tox21 Thyroid Hormone Receptor beta Antagonism through Coactivator Recruitment Follow-Up Assay, Ratio (AID 2283967)
# THRB (gene 7068), sequence (P10828 whole entry, looked up, the tested form may be a part): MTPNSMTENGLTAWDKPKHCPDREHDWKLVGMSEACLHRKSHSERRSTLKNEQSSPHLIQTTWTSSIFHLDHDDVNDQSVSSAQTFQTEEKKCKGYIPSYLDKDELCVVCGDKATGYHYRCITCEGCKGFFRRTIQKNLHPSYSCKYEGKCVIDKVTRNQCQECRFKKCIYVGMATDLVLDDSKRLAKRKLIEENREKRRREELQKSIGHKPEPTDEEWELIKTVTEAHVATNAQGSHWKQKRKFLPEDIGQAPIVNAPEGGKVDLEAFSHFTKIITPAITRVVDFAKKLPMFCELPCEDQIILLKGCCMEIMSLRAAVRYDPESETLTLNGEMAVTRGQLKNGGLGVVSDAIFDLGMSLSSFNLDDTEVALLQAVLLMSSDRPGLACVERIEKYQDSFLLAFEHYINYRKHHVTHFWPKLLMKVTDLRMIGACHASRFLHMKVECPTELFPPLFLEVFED
# Summary of the method: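 Coactivator recruitment to the GST-tagged TRb ligand-binding domain (5.0 nM) was read as the 520/495 nm TR-FRET ratio, using 200 nM fluorescein SRC-2 peptide and 2 nM terbium anti-GST. Scaled between DMSO and T3 wells; loss of signal fitted.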
# [14] = biological target: Retinoic acid receptor RXR-alpha (Homo sapiens) (UniProt P19793); assay: TOX21_TR_RXR_BLA_Antagonist_Followup_ratio: Tox21 Thyroid Hormone Receptor beta Retinoid X Receptor alpha (RXRa) Antagonism Beta-lactamase (BLA) Follow-Up Assay, Ratio (AID 2283972)
# Retinoic acid receptor RXR-alpha (Homo sapiens), sequence (P19793 whole entry, looked up): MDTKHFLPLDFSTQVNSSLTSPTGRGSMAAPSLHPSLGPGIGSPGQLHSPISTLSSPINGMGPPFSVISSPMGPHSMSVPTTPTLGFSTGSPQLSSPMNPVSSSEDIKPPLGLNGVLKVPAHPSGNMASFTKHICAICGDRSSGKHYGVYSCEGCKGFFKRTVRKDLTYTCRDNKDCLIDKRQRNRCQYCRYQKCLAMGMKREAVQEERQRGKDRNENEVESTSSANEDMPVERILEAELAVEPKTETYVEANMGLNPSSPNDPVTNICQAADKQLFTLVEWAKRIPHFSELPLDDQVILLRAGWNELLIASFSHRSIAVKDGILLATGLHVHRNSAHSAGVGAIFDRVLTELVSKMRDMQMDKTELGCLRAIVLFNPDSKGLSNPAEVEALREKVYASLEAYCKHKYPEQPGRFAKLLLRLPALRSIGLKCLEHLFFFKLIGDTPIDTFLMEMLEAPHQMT
# Summary of the method: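 After 5 h attachment at 37C, HEK293T RXRa-bla cells (2,500/well, 2% charcoal-stripped FBS, no phenol red) received compounds at 11 concentrations in triplicate for 16 h. Beta-lactamase read as 460:530 nm ratio after 2 h RT substrate loading.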
# [15] = TOX21_TR_RXR_BLA_Antagonist_Followup_viability: Viability Assessment in the Tox21 Thyroid Hormone Receptor beta Retinoid X Receptor alpha (RXRa) Antagonism Beta-lactamase (BLA) Follow-Up Assay (AID 2283979)
# Summary of the method: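 Follow-up compounds (11 concentrations, triplicate) were incubated 16 h at 37C/5% CO2 with HEK293T RXRa-bla cells seeded at 2,500/well in charcoal-stripped-serum medium. ATP content by CellTiter-Glo luminescence gave viability; curves fitted in both directions against DMSO.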
# THRB (gene 7068) [16] = biological target: THRB (gene 7068) (UniProt P10828); assay: TOX21_TRB_COA_Agonist_Followup_ratio: Tox21 Thyroid Hormone Receptor beta Agonism through Coactivator Recruitment Follow-Up Assay, Ratio (AID 2283963; active means hit-call score of the fitted dose curve at least 0.9, where 1 is the maximum; inactive means score below 0.9)
# Summary of the method: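 GST-TRb LBD 5.0 nM + 0.10% BSA + cpd; add fluorescein-SRC-2 200 nM / Tb anti-GST Ab 2 nM; TR-FRET ex 340, em 520:495; norm DMSO 0%, T3 100%.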
# [17] = biological target: Retinoic acid receptor RXR-alpha (Homo sapiens) (UniProt P19793); assay: TOX21_TR_RXR_BLA_Agonist_Followup_ratio: Tox21 Thyroid Hormone Receptor beta Retinoid X Receptor alpha (RXRa) Agonism Beta-lactamase (BLA) Follow-Up Assay, Ratio (AID 2283968)
# Summary of the method: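 Agonist mode: compounds given to RXRa-bla HEK293T cells at 11 concentrations, triplicate, 16 h at 37C/5% CO2. Readout is the 460:530 nm blue/green ratio after 2 h substrate loading at room temperature; DMSO baseline, 9-cis retinoic acid control.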
# [18] = TOX21_TR_RXR_BLA_Agonist_Followup_viability: Viability Assessment in the Tox21 Thyroid Hormone Receptor beta Retinoid X Receptor alpha (RXRa) Agonism Beta-lactamase (BLA) Follow-Up Assay (AID 2283970)
# Summary of the method: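 CellTiter-Glo ATP luciferase read-out of cell viability, multiplexed with the beta-lactamase reporter run. RXRa-bla HEK293T cells in charcoal-stripped serum medium were exposed 16 h at 37C; data fitted both directions relative to DMSO.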
# [19] = CCTE_Simmons_MITO_viability: CellTiter-Glo Viability Assessment for CCTE's HepG2 Seahorse XF Respirometric Screening Assay [post-hoc], Simmons Lab (AID 2284007)
# Summary of the method: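 Luciferase-coupled ATP read-out after the Seahorse run: HepG2 cells treated 90 minutes with test chemical, 7-point series of 125 nM–100 uM final, in triplicate biological runs. Vehicle DMSO; dichlone as positive control over 8 concentrations.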
smiles,measurement,setting,value
O=P(OCC(Br)CBr)(OCC(Br)CBr)OCC(Br)CBr (configuration not stated),outcome,[1],inactive
same,outcome,[2],inactive
same,outcome,[3],inactive
same,outcome,[4],inactive
CC(C)(C)N(NC(=O)c1ccc(Cl)cc1)C(=O)c1ccccc1,outcome,[1],inactive
same,outcome,[2],inactive
same,outcome,[3],inactive
Clc1ccc(Oc2ccccc2)cc1,outcome,[1],inactive
same,outcome,[5],inactive
C=CC(=O)OCC(F)(F)C(F)F,AC50,DIO1 (gene 1733),19.8 µM (active)
O=c1ssc(Cl)c1Cl,AC50,DIO1 (gene 1733),0.149 µM (active)
Cc1ccc(N)cc1N,outcome,[6],inactive
same,outcome,[7],inactive
same,outcome,[8],inactive
same,outcome,[9],inactive
same,outcome,[10],inactive
COC(=O)C(F)(F)C(F)(F)OC(F)(C(F)(F)F)C(F)(F)OC(F)=C(F)F (configuration not stated),AC50,DIO1 (gene 1733),0.494 µM (active)
CCCCCCCc1ccc(O)cc1,AC50,DIO1 (gene 1733),77 µM (active)
same,AC50,[1],60.7 µM (active)
same,AC50,[2],19.2 µM (active)
same,AC50,[3],79.6 µM (active)
same,AC50,[4],28.9 µM (active)
same,AC50,[6],40.4 µM (active)
same,AC50,[7],27.6 µM (active)
same,outcome,[8],inactive
same,outcome,[5],inactive
CCN(CC)c1ccccc1,outcome,[1],inactive
same,outcome,[2],inactive
same,outcome,[4],inactive
same,outcome,[11],inactive
same,outcome,[5],inactive
[N-]=[N+]=[N-],outcome,[1],inactive
same,outcome,[2],inactive
same,outcome,[3],inactive
same,outcome,[4],inactive
same,outcome,[6],inactive
same,AC50,[7],50 µM (active)
same,outcome,[8],inactive
same,outcome,[9],inactive
same,outcome,[10],inactive
same,outcome,[11],inactive
ClC1=C(Cl)C2(Cl)C3C(Cl)C(Cl)CC3C1(Cl)C2(Cl)Cl (configuration not stated),AC50,[1],11.5 µM (active)
same,outcome,[2],inactive
same,outcome,[3],inactive
same,outcome,[4],inactive
same,outcome,[9],inactive
same,outcome,[10],inactive
CC(C)(C)c1ccccc1OP(=O)(Oc1ccccc1)Oc1ccccc1,AC50,[9],1.33 µM (active)
same,AC50,[10],1.33 µM (active)
CCCCC(CC)COP(=O)(Oc1ccccc1)Oc1ccccc1 (configuration not stated),outcome,[1],inactive
same,outcome,[2],inactive
same,outcome,[3],inactive
same,outcome,[4],inactive
same,AC50,[9],15 µM (active)
same,AC50,[10],15 µM (active)
same,outcome,[5],inactive
CO/N=C(/C(=O)OC)c1ccccc1COc1ccccc1C,outcome,[12],inactive
same,outcome,THRB (gene 7068) [13],inactive
same,outcome,[14],inactive
same,outcome,[15],inactive
same,outcome,[1],inactive
same,outcome,[2],inactive
same,outcome,[3],inactive
same,outcome,[4],inactive
same,outcome,[11],inactive
same,outcome,[5],inactive
CCCCN(CC)C(=O)SCCC,outcome,[1],inactive
same,outcome,[2],inactive
same,outcome,[3],inactive
same,outcome,[4],inactive
same,outcome,[5],inactive
CC(Cc1ccc(OCC(=O)O)cc1)NCC(O)c1csc(C(F)(F)F)n1 (configuration not stated),outcome,THRB (gene 7068) [16],inactive
same,outcome,[17],inactive
same,outcome,[18],inactive
same,outcome,[11],inactive
CCC1(c2ccccc2)C(=O)N=C(O)NC1=O (configuration not stated),outcome,THRB (gene 7068) [16],inactive
same,outcome,[17],inactive
same,outcome,[18],inactive
same,outcome,[9],inactive
same,outcome,[10],inactive
CC(C)(C)c1ccc(O)cc1,AC50,[6],37.2 µM (active)
same,outcome,[7],inactive
same,outcome,[8],inactive
same,outcome,[19],inactive
same,outcome,[11],inactive
Nc1ccc2ccccc2c1,AC50,[9],0.109 µM (active)
same,AC50,[10],0.109 µM (active)
